Data from PubChem BioAssay AID504594 (Broad Institute, 2011).
In all, about 2,000 compounds went through this assay and fewer than 10 were called active. Not all results are given here. Values without a mark were called inactive.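 Rule for the calls: active = growth inhibition of at least 75% in every replicate, which also brings the mean inhibition to 75% or more; inconclusive = mean inhibition 75% or more but some replicate under 75%; inactive = the rest.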

Experiment: reduced viability of yeast carrying PfHsp90 – S. cerevisiae, BacTiter-Glo luminescence, antimalarial PfHsp90 inhibitor project, primary screen (AID 504594);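 note: 0% = DMSO neutral control wells and 100% = 20 µM radicicol control wells; higher value means stronger growth inhibition because the sign is flipped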
Settings: S. cerevisiae expressing PfHsp90, BacTiter-Glo growth, 48 h; at 9.4 µM; active compounds read high

Row | SMILES | growth inhibition [%]
1 | C=CCNC(=O)c1ccc(-c2cccc([N+](=O)[O-])c2)o1 | 0.359
2 | COc1ccccc1C1(CC(=O)N2CCCCC2)CCOC(C(C)C)C1 (stereo not drawn) | 14.4
3 | CCOC(=O)N1c2ccccc2C=CC1OCC (stereo not drawn) | -5.21
4 | CCOC(=O)N1CCc2[nH]c3ccc(C)cc3c2C1 | -0.0125
5 | COc1ccc2[nH]c(=O)c(CNC3CCCCC3)cc2c1 | -29
6 | O=c1c2ccccc2nc2n1CCCN2 | 6.84
7 | CC1(c2ccccc2)CC(C)(C)N2C(=O)C(=O)c3cccc1c32 (stereo not drawn) | -3.23
8 | Cc1c2c(nc3c(C)cccc13)OC(C)C2 (stereo not drawn) | 8.19
9 | COc1cc2c(cc1O)CCN(C(=O)c1ccco1)C2C (stereo not drawn) | 3.62
10 | CCC(C)n1ncn(-c2ccc(N3CCN(c4ccc(OCC5COC(Cn6cncn6)(c6ccc(Cl)cc6Cl)O5)cc4)CC3)cc2)c1=O (stereo not drawn) | -1.74
11 | CC(=O)N1N=C(c2cccs2)CC1c1ccc(C)o1 (stereo not drawn) | 15.9
12 | O=C(NCCNc1ccc(Cl)cc1[N+](=O)[O-])c1cccnc1 | 1.09
13 | C[C@H](NC(=O)C1(c2ccccc2)CCN(C(=O)[C@H]2CSCN2C(=O)OC(C)(C)C)CC1)C(=O)O | -9.59
14 | CN(C)CCOc1ccc(Cl)cc1C(C)(C)C | -0.977
15 | Cn1cnc2c1c(=O)n(CC(O)CO)c(=O)n2C (stereo not drawn) | -5.12
16 | Cc1ccc(CN2CCN(Cc3cn[nH]c3C3CCCCC3)CC2CCO)cc1 (stereo not drawn) | -25.7
17 | O=C1CC(c2ccc(F)cc2)Cc2nc(NCC3CCCO3)ncc21 (stereo not drawn) | 6.43
18 | O=C(Oc1cccccc1=O)c1ccccc1 | 11
19 | CC(C)CCc1noc(CN2CCC(CCN3CCCC3=O)CC2)n1 | 4.25
20 | Cc1ccc2ncnc(NCCCCCC(=O)O)c2c1 | 4.2
21 | N#Cc1cc2c([nH]c1=O)CCCC2 | 8.49

Row | SMILES | growth inhibition [%]
22 | O=C(CN1CCN(Cc2ccccc2)CC1)N1CCCc2c1c(=O)oc1ccc(O)cc21 | -7.45
23 | COc1ccc(C(=O)NCC2OCCc3ccccc32)cc1 (stereo not drawn) | -3.22
24 | CS(=O)c1ccccc1O (stereo not drawn) | 14.9
25 | COCc1cc(=O)[nH]c(/N=C(\N)Nc2ccc(Oc3ccccc3)cc2)n1 | -12.9
26 | COc1ccc(-c2[nH]ncc2C=O)cc1OC | 7.91
27 | CCc1cc2c(=O)c(-c3nc(C)cs3)c(CCCC(=O)O)oc2cc1O | -4.53
28 | COC(=O)c1cc(OC)c(OC)cc1NC(=O)CN1C(=O)c2ccccc2C1=O | -14.3
29 | O=C(c1cc2cc(Br)ccc2o1)N1CCCCC1 | 5.37
30 | O=C(NCCc1cccc(F)c1)[C@@H]1CSC2c3ccccc3C(=O)N21 (stereo partly drawn) | 3.04
31 | CC(C)CN1CCN(Cc2ccc3ncccc3c2)CC1CCO (stereo not drawn) | -15.2
32 | O=C(Nc1ccc(F)c([N+](=O)[O-])c1)c1ccc2c(c1)OCCO2 | -4.38
33 | CCOCCCNCc1cn(-c2ccc(F)cc2F)nc1-c1ccccc1C | 5.3
34 | COc1ccc(C2NC(=O)c3ccccc3N2)cc1OC (stereo not drawn) | -3.61
35 | NC(N)=NC(N)=Nc1ccc2ccccc2c1 | -11.6
36 | O=C1C=CC(=O)C(C2=C3C(=O)N(CCc4ccccc4)CC(=O)N3CCC2)=C1 | 0.713
37 | CC12CC(c3ccccc3O1)C(C(=O)N1CCOCC1)C(=O)N2 (stereo not drawn) | -11.3
38 | N/C(=N\OC(=O)CCCOc1ccc(Cl)cc1Cl)c1ccncc1 | -2.92
39 | CC1(C)Cc2ccccc2C(C(Cc2ccccc2)C(N)=O)=N1 (stereo not drawn) | -4.58
40 | Cn1c(SCC(=O)c2ccccc2)nnc1-c1ccncc1 | 0.861
41 | CCn1c(SCC(=O)c2ccccc2)nc2ccccc2c1=O | -10.3
42 | COc1ccc(-n2cc(CNCc3cccnc3)c(-c3cccc(F)c3)n2)cc1 | -18.3

Row | SMILES | growth inhibition [%]
43 | COc1cc(CNc2ccc(C)c(C)c2)cc(OC)c1OC | 13.4
44 | CC1(C)CC(=O)c2cnc(NC(=O)C3CCCC3)nc2C1 | 0.802
45 | O=C1c2ccccc2C(=O)N1/N=C/c1ccc(Oc2ccc([N+](=O)[O-])cn2)cc1 | 4.52
46 | O=C(/C=C/c1ccc(F)cc1)NC(=S)N1CCCCC1c1cccnc1 (stereo not drawn) | 4.68
47 | CC(=O)c1c(C)[nH]c(C(=O)OCc2ccccc2)c1C | -16
48 | CCc1nc2ccccc2n1Cc1ccc(OC)c(OC)c1 | 2.55
49 | CCSc1nc(O)c(C2OC(=O)c3c2ccc(OC)c3OC)c(=O)n1CC (stereo not drawn) | 9.9
50 | CCOC(=O)n1c(=O)oc2ccccc21 | -13.3
51 | O=C(CN1CC[n+]2c(-c3cccs3)csc21)c1ccc(Br)cc1 | -7.32
52 | Cc1oc(/C=N/NC(=O)CC2(C)OCCO2)cc1Br | -11.1
53 | COC(=O)CN1C(=S)N(c2ccc(F)cc2)C(=O)C1CC(=O)Nc1ccccc1 (stereo not drawn) | 9.33
54 | CC1(C)Cc2nc3sc4c(=O)n(CC(N)=O)cnc4c3cc2CO1 | -2.88
55 | CC1(C)Oc2ccc(C#N)cc2[C@@H](N2CCCC2=O)[C@@H]1O | 7.78
56 | O=C(O)c1ccccc1C(=O)OCCCCOC(=O)c1ccccc1C(=O)O | -3.9
57 | CC(C)(C)C(=O)NCCCNc1ccc([N+](=O)[O-])cc1 | 4.14
58 | Cc1ccc(C2=NOC(=O)/C2=C\C=C\c2ccccc2)cc1 | 14.3
59 | Cc1ccc2c(CN3CCN(Cc4ccc5c(c4)OCO5)CC3)cc(=O)oc2c1C | 0.516
60 | COc1ccc(OC)c(-c2oc3ccccc3c(=O)c2O)c1 | -8.17
61 | CCc1ccc(CN(C)Cc2nc(Cc3ccccc3)no2)nc1 | -0.638
62 | Cc1ccsc1C1NC(=O)c2ccccc2N1 (stereo not drawn) | -12.4
63 | CC(C)CCNC(=O)[C@H](CC(C)C)NC(=O)[C@H]1O[C@@H]1C(=O)O | -0.406
